For some assays here: Entries with a potency or affinity are not part of this list.

Common to all, as to design: scale not given: direction of the effect not stated beside the values
In experiment [1] the target is Protein translocase subunit SecA (Escherichia coli (strain K12)) (UniProt P10408). As to the kind of experiment: Assay to Identify E. coli SecA ATPase Inhibitors. The class given is functional. The settings on record: 30 µM.
Experiment [2] has as its target T1, Ubiquitin-activating enzyme e1, putative (Leishmania donovani (strain BPK282A1)) (UniProt E9BSI1).
T1 sequence (whole entry): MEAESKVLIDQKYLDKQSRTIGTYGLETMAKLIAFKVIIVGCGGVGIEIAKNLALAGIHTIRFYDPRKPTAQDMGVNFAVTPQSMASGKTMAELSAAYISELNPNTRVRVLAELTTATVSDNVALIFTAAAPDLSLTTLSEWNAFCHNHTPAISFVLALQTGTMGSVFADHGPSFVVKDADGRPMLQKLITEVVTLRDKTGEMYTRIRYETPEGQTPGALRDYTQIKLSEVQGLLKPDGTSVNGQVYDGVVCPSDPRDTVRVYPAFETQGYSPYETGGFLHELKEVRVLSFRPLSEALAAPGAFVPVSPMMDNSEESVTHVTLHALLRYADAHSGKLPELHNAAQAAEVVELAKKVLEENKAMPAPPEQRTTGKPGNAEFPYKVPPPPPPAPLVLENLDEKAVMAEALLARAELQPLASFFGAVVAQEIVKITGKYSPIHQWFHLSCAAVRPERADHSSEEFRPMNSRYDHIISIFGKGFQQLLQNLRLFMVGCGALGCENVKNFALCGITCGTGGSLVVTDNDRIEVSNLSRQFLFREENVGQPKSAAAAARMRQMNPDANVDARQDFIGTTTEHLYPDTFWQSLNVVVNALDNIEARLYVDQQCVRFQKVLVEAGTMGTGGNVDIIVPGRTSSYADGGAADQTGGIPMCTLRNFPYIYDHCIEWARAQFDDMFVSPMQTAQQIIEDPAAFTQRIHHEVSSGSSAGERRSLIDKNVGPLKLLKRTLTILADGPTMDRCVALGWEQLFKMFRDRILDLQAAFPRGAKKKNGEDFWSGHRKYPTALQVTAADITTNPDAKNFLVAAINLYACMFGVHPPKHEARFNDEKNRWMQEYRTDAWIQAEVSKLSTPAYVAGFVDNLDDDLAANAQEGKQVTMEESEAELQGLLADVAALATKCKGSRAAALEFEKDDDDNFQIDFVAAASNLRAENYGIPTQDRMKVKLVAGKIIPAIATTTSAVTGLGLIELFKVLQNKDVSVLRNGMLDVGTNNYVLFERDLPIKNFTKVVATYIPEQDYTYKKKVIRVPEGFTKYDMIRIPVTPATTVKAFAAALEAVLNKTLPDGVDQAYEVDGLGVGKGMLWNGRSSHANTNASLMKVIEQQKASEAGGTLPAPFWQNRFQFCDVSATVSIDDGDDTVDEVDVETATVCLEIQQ
As to the kind of experiment: Leishmania donovani Ubiquitin Activating Enzyme (LdE1). Particulars: 30 µM. The class given is functional.

Experiment [3] has as its target AMP-activated protein kinase, AMPK (Homo sapiens) (UniProt P54646+O43741+P54619+Q9UGJ0+Q9Y478+Q13131+Q9UGI9). As to the kind of experiment: AMP-dependent Kinase enzyme assay. An in vitro enzyme assay that detects ADP turnover that is directly proportional to AMPK activity. This uses naive AMPK that is activated during the assay with MK-8722. The class given is functional. Particulars: 30 µM.

The target in experiment [4] is Sialic acid-binding Ig-like lectin 9 (Homo sapiens) (UniProt Q9Y336). As to the kind of experiment: Hs-Siglec9 ALPHAscreen SOP 20170721. Particulars: 10 µM.
Sialic acid-binding Ig-like lectin 9 (Homo sapiens), sequence (Q9Y336 whole entry): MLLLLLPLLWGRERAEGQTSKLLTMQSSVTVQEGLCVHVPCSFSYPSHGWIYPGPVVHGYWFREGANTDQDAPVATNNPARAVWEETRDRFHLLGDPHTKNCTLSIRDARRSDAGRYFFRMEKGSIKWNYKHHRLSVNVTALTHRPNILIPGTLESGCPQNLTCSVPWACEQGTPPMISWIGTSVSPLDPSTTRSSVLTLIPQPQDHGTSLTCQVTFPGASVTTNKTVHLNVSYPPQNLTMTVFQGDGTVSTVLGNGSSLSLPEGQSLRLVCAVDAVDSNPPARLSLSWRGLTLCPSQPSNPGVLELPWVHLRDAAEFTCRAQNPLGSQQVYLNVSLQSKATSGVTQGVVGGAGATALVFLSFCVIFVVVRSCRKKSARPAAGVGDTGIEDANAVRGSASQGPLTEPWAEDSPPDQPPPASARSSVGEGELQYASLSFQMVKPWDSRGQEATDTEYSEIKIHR
The test system of a further experiment is Trypanosoma cruzi. As to the kind of experiment: Trypanosoma cruzi phosphomannomutase and mannose-1-phosphate guanylyltransferase assay. The class given is functional. Particulars: 10 µM.
Experiment [5] addresses T2, Arginase-2, mitochondrial (Homo sapiens) (UniProt P78540).
T2 sequence (whole entry): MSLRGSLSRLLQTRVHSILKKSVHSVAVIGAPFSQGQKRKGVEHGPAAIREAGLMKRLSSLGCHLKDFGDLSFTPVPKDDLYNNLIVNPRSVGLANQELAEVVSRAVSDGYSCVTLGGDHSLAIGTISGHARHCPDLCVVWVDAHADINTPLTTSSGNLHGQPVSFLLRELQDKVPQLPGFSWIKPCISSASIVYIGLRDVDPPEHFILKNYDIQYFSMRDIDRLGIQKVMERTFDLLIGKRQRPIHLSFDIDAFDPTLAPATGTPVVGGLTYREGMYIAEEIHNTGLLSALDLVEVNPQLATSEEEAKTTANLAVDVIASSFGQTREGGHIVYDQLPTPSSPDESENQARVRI
Briefly: in vitro enzyme assay to detect the production of urea directly proportional to the activity of Arginase II. Note: in the data most compounds retested in dose-response had high values. Particulars: 33.3 µM. The class given is functional.

In experiment [6] the target is T3, Proteasome subunit beta (Trypanosoma cruzi) (UniProt O96673).
T3 sequence (whole entry): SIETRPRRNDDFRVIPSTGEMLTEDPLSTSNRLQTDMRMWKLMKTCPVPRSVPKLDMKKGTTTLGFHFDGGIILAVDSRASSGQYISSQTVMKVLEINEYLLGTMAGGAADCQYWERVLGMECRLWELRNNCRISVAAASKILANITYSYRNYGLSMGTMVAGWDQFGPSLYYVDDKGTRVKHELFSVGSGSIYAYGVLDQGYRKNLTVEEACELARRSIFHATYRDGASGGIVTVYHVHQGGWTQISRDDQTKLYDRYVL
As to the kind of experiment: Trypanosoma cruzi proteasome chymotrypsin-like activity (TcProtChymo) assay. Note: in the data most compounds retested in dose-response had high values. Format: functional. The settings on record: 9.37 µM.

Another experiment is filed under the species Homo sapiens. Briefly: To identify inhibition of the IFN signalling (Jak-Stat) pathway via expression of an eGFP reporter gene under the control of an IFN-stimulated response element (ISRE) containing MxA promoter. The class given is functional. The settings on record: 30 µM. In general terms: Reporter assays use an easily measured gene product as a stand-in for the process of interest.

The target of experiment [7] is T4, Tyrosyl-tRNA synthetase, putative (Trypanosoma cruzi (strain CL Brener)) (UniProt Q4DSP6).
T4 sequence (whole entry): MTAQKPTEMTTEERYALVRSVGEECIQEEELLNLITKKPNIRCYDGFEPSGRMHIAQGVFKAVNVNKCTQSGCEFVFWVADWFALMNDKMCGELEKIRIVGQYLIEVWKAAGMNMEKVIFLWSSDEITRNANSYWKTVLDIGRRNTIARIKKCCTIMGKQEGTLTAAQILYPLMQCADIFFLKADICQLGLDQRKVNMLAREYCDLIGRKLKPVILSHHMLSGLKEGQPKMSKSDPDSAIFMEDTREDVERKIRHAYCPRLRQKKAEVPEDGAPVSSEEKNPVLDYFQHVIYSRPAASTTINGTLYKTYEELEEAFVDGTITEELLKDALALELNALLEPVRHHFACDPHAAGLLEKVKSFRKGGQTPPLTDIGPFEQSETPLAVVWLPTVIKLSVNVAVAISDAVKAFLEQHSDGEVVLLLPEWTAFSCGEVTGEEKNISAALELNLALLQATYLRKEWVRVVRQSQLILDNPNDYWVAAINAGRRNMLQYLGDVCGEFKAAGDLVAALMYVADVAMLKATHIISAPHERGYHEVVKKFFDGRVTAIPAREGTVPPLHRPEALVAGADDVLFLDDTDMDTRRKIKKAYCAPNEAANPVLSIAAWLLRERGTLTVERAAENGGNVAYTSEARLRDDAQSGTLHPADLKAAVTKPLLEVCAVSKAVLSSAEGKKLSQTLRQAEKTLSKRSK
As to the kind of experiment: Trypanosoma cruzi tyrosyl tRNA synthetase (TcYRS) _High Tyrosine SOP. Note: in the data most compounds retested in dose-response had high values. Format: functional. Particulars: 30 µM.

Experiment [8] deals with T4, Tyrosyl-tRNA synthetase, putative (Trypanosoma cruzi (strain CL Brener)). As to the kind of experiment: Trypanosoma cruzi tyrosyl tRNA synthetase (TcYRS) SOP. Format: functional. The settings on record: 30 µM.
Experiment [9] addresses Chromo domain-containing protein 1 (Saccharomyces cerevisiae (strain ATCC 204508 / S288c) (Baker's yeast)) (UniProt P32657). As to the kind of experiment: ScCHD-1 Enzyme Inhibition Assay. Note: in the data most compounds retested in dose-response had high values. The class given is functional. Particulars: 30 µM.

Protein translocase subunit SecA (Escherichia coli (strain K12)), sequence (P10408 whole entry): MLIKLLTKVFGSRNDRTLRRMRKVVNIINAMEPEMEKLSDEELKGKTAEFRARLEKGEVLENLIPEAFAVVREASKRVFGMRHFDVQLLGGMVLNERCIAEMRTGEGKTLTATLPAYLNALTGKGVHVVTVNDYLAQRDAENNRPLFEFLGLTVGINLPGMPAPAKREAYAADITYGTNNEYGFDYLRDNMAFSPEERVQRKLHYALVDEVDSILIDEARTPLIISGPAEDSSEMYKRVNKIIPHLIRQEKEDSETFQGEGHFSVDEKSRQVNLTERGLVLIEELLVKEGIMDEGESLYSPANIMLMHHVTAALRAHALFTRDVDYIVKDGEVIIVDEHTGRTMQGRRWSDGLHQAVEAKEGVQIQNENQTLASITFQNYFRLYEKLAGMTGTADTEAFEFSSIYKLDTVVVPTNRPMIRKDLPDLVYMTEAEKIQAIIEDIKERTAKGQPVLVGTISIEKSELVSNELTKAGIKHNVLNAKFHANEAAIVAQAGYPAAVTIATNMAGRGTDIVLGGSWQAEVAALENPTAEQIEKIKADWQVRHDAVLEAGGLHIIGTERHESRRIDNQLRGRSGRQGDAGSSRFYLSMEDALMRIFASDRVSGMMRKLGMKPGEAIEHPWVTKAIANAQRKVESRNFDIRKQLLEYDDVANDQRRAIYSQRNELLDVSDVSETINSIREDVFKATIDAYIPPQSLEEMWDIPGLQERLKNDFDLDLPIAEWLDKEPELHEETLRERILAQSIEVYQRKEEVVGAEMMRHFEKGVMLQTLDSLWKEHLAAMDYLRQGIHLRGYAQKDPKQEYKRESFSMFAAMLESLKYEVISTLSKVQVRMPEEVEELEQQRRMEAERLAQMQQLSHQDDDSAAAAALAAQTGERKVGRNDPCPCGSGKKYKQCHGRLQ
Chromo domain-containing protein 1 (Saccharomyces cerevisiae (strain ATCC 204508 / S288c) (Baker's yeast)), sequence (P32657 whole entry, the tested form may be a part): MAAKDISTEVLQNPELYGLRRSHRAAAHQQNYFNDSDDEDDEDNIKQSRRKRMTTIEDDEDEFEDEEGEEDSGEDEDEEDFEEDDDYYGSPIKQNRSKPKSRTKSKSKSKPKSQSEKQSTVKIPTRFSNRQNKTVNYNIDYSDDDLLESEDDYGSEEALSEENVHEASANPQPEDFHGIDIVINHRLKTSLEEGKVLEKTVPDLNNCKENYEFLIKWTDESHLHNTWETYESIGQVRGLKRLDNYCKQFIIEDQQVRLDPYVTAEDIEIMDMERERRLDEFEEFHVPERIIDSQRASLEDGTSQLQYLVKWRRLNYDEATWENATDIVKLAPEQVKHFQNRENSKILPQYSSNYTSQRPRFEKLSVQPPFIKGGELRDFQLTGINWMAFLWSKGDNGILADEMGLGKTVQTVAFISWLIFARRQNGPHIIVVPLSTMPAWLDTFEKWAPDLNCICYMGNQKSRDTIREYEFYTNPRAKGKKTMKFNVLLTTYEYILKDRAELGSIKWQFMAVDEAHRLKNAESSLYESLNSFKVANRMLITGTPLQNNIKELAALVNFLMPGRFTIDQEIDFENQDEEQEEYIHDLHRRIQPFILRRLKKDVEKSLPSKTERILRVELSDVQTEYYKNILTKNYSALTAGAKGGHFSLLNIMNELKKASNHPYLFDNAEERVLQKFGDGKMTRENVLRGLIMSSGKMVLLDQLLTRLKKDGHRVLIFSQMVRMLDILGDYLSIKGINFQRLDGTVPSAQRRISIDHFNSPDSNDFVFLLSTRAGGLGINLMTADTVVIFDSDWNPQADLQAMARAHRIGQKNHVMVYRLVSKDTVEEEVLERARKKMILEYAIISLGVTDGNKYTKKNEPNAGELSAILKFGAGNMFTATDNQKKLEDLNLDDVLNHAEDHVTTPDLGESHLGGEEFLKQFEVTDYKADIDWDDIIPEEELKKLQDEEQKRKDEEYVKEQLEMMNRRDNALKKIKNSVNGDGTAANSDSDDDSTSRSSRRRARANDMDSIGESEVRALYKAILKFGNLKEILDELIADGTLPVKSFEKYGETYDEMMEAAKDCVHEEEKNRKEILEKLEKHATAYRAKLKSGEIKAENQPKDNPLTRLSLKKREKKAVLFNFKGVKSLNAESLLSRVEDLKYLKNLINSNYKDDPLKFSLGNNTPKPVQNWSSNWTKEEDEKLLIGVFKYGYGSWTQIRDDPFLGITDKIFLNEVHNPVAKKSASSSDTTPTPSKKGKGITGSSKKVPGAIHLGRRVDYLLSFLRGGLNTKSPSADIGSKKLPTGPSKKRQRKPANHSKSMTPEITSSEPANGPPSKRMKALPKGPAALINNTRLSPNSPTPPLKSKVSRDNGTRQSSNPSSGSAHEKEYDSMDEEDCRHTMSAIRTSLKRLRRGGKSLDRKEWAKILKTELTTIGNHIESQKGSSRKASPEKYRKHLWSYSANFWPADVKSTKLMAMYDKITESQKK

Take `O=C(NCc1ccco1)[C@@]12CCO[C@@H]1CCN(CCN1CCCC1)C2`: the Percent Effect in [1] is -6.16%; in experiment [2], 16%; in experiment [3], -5.27%; in experiment [4], -2.5%; in the experiment on Trypanosoma cruzi, 5.21%; in experiment [5], -51.1%. For the same compound, the Percent Effect is 18.5% in [6]; -5.93% in the experiment listed under Homo sapiens; 6.25% in experiment [7]; 22.5% in [8]; -12% in [9].
On to `CCc1ncnc2c1CCN(Cc1ccccn1)CC2`, for which the Percent Effect in experiment [1] was -1.83%; in experiment [2], -1.33%; in [3] it was -3.43%; in [4], -1.27%; with Trypanosoma cruzi, -5.11%; in experiment [5], -11.4%. In addition, the Percent Effect in experiment [6] is 0%; in the experiment filed under Homo sapiens, -11.7%; in [7] it was -3.17%; in experiment [8], -5.13%; in [9], -3.62%.
With `CC(C)OCCCNC(=O)CS(=O)(=O)Cc1ccc(Cl)c(Cl)c1`, the Percent Effect was -6.75% in [1]; 5.2% in [2]; 9.19% in experiment [3]; -7.16% in [4]; -5.8% in the experiment with Trypanosoma cruzi; -1.78% in experiment [5]. Moreover, the Percent Effect in experiment [6] is 9.63%; in the experiment listed under Homo sapiens it was 33.8%; in [7] it was 3.88%; in experiment [8], 12.2%; in experiment [9], -5.85%.
`O=C(COc1coc(CN2CCCCC2)cc1=O)NCc1ccccc1`: the Percent Effect was -1.81% in experiment [1]; 7.89% in experiment [2]; 6.63% in [3]; 2.03% in [4]; -4.38% in the experiment on Trypanosoma cruzi; -4.73% in experiment [5]. The Percent Effect is 18.5% in experiment [6]; -0.295% in the experiment listed under Homo sapiens; 4.25% in [7]; 10.4% in experiment [8]; -5.41% in [9].
Consider `COc1cccc(C(=O)N2CCCCC2CNC(N)=O)c1` (stereo not given), for which the Percent Effect in [1] was -9.94%; in [2], 5.26%; in [3], 4.5%; in [4] it was 4.83%; in the experiment with Trypanosoma cruzi, -4.58%; in experiment [5], -3.6%. Moreover, the Percent Effect stood at 0.0846% in experiment [6]; 1.79% in the experiment listed under Homo sapiens; 3.45% in experiment [7]; 6.17% in [8]; 0.323% in [9].
On to `CC(C)N1CCC(Cc2cc(-c3ccccc3C(=O)O)ncn2)CC1`, for which the Percent Effect in [1] was -1.66%; in experiment [2], 52.7%; in [3] it was 4.35%; in experiment [4], -7.29%; with Trypanosoma cruzi, -0.988%; in experiment [5] it was 2.09%. For the same compound, the Percent Effect in experiment [6] was 5.3%; in the experiment filed under Homo sapiens, 17.4%; in [7], 4.3%; in experiment [8], 6.49%; in experiment [9], -7.12%.
With `CCOC(=O)[C@]12CCCN(Cc3nccs3)C[C@H]1CN(C(C)=O)C2`, the Percent Effect in experiment [1] was -1.26%; in experiment [2] it was 5.2%; in experiment [3], -1.96%; in [4], -4.79%; in the experiment with Trypanosoma cruzi, -9.17%; in experiment [5] it was -0.645%. In addition, the Percent Effect in [6] was 15.7%; in the experiment filed under Homo sapiens it was 7.39%; in experiment [7] it was 0%; in [8], 6.41%; in experiment [9], -6.7%.
Consider `CN(C)C(CNC(=O)c1cc2c([nH]c1=O)CCCC2=O)c1ccsc1` (stereo not given), for which the Percent Effect is -5.23% in [1]; 16.2% in experiment [2]; -3.65% in [3]; 17.4% in [4]; 4.55% with Trypanosoma cruzi; -0.554% in [5]. Also, the Percent Effect in experiment [6] was determined as 2.51%; in the experiment listed under Homo sapiens, 1.27%; in experiment [7], 5.94%; in experiment [8], 18.3%; in [9], 45%.
Take `CCSCC(C)NCc1nncn1C1CCCCC1` (stereo not given): the Percent Effect in experiment [1] is -0.842%; in experiment [2], 6.94%; in experiment [3], -1.51%; in [4], -1.31%; with Trypanosoma cruzi, 2.23%; in experiment [5] it was 0.883%. For the same compound, the Percent Effect in [6] was 16%; in the experiment filed under Homo sapiens, -2.28%; in [7] it was 11.6%; in experiment [8], 20.5%; in experiment [9], -4.13%.
`Cc1cnn(CCC(=O)N2CCN(c3ncccc3Cl)CC2)c1`: the Percent Effect in [1] is -2.22%; in experiment [2], 3.8%; in experiment [3], 10.2%; in experiment [4], 2%; in the experiment with Trypanosoma cruzi, -4.21%; in [5], 1.94%. Also, the Percent Effect in [6] is 10.3%; in the experiment listed under Homo sapiens, 18.8%; in experiment [7] it was 1.04%; in experiment [8], 2.53%; in [9] it was -5.44%.

The record behind these values is ChEMBL document CHEMBL3988442, “University of Dundee, Small-Polar-MMV Screening Library” (2021).
